# High-throughput results (PubChem BioAssay)
# AMA1-RON2 inh: qHTS for Inhibitors of AMA1-RON; Towards Development of Antimalarial Drug Lead: Primary Screen | AlphaScreen AMA1-biotinylated RON2 peptide binding | Potency, µM (top dose mostly 58.2 µM), usual class: inhibitors | hit rate 0.2% among 360,000 | AID 720542, 2013; also: nearly all actives have a fitted effect of over 45% in size
#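 AMA1 (3D7) with his tag at 25 nM final met compounds first, then biotinylated RON2 peptide at 25 nM; detection used donor plus acceptor beads, 10 µg/mL apiece, read by AlphaScreen after 30 min at room temperature.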
# HCV inhibitor: qHTS Assay for Inhibitors of Hepatitis C Virus (HCV); Huh7.5.1 HCVcc-Cre infection, luciferase reporter, 44 h; Potency, µM (top dose mostly 41.8 µM), usual class: inhibitors; hit rate 3.4% among 340,000
#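 Whole-lifecycle infectious HCVcc-Cre system; cells 1,000/well, compound then virus (~0.5 moi) added 4 h after plating, 44 h culture. Luciferase read 15 sec following 15 min substrate incubation, room temp.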
# Pf growth 48h: Primary qHTS for delayed death inhibitors of the malarial parasite plastid, 48 hour incubation. AID 504832, 2011. P. falciparum luciferase growth in erythrocytes, 48 h. Potency, µM (top dose mostly 28.7 µM), hits mostly inhibitors. hit rate 5.9% among 310,000
#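 Compounds are pin-transferred into medium, infected erythrocytes (2% hematocrit, 0.1% parasitemia final) are added, and plates sit one parasite generation at 37 C in 5% CO2. Detection reagent is then added and luminescence measured.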
# Pf growth 96h: Primary qHTS for delayed death inhibitors of the malarial parasite plastid, 96 hour incubation. hit rate 6.9% among 320,000. AID 504834, 2011. P. falciparum luciferase reporter growth, 96 h. Potency, µM (series often up to 28.7 µM), hits mostly inhibitors
#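 Readout is luminescence from an integrated firefly luciferase in P. falciparum. Red cells, 2% hematocrit and 0.05% parasitemia final, were cultured with compound through two parasite generations (96 hours) at 37 C, 5% CO2.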
# Hits are given with their value; – = inactive; ? = inconclusive; · = not tested or not shown; [ ] = dose if it differs, or a comment. Compounds with a hit are over-represented: about 11% of the library has one in this group of screens. Calls follow the shape of the dose curve; as a rule, active = well fitted curve in the direction sought with a large enough effect; inconclusive = small, poorly fitted or top-dose-only effect, or another doubt; inactive = no such curve, though single readings can be large; an effect the other way counts as inactive or inconclusive.
SMILES,AMA1-RON2 inh,HCV inhibitor,Pf growth 48h,Pf growth 96h
Cc1ccc(S(=O)(=O)NCCNc2ccc([N+](=O)[O-])cc2C(F)(F)F)cc1,–,–,10µM,4.1µM
CC(O)[C@@H](C(=O)N1CCNCC1)n1cc(CCCCN)nn1 (stereo partly drawn),–,?,–,–
O=C(c1n[nH]c2ccccc12)N1CCN(S(=O)(=O)c2ccc(Cl)cc2)CC1,–,–,2.08µM,?
CCOC(C(=O)OCCC[N+](C)(CC)CC)(c1ccccc1)c1ccccc1,–,–,2.08µM,·
COc1cc(/C=C/C(=O)c2cccc([N+](=O)[O-])c2)cc(OC)c1OC,–[2.32 µM],11µM,–,–
N=c1oc2ccc(Br)cc2cc1C(=O)NCc1ccc(F)cc1,–,–,–,2.6µM
CCOc1cc2[nH]c(=O)n(CCCCCC(=O)NC3CCCC3)c(=O)c2cc1OCC,–,–,?,10.4µM
COc1ccc(N(CC(=O)NC2CC3CCC2C3)S(=O)(=O)c2ccc(C)cc2)cc1Cl (stereo not drawn),–,·,·,·
CCCn1c(C)nc2c(c1=O)c1nc3ccccc3nc1n2CCC1=CCCCC1,–,–,?,?
CCOCCc1nnc(NC(=O)C2CC(=O)N(CCc3ccc(F)cc3)C2)s1 (stereo not drawn),–,–,–,–
CCN(CC)c1ccc2cc(C(=O)NCc3ccc(F)cc3)c(=N)oc2c1,·,·,?,1.7µM
Cc1nc(CSc2ccc(Cl)cc2)cc(N2CCOCC2)n1,–,–,–,7.4µM
CCN(Cc1nc2ccccc2c(=O)[nH]1)C(=O)c1cccc(NC(=O)c2cccs2)c1,–,?,?,?
CC[N+](C)(CC)CCC/C(=N/O)C(O)(c1ccccc1)c1ccccc1,–,–,?,–
NC(=O)c1nsc(C(=O)N(CC(=O)NC2CCCC2)Cc2ccc3c(c2)OCO3)c1N,–,–,–,–
CCOC(=O)C1=C(C)Nc2nc3ccccc3n2C1c1ccc(O)cc1 (stereo not drawn),–,–,–,–
Cc1c(C(=O)N(C)Cc2nc3ccccc3c(=O)[nH]2)oc2ccccc12,–,?,·,·
O=C(COC(=O)CC1CCCC1)Nc1ccccc1[N+](=O)[O-],–,–,–,–
CC(C)Cn1cc(C(=O)NCC2CCCO2)c2c3ccccc3n(C)c2c1=O (stereo not drawn),–,–,13.1µM,–
Cc1cc(S(=O)(=O)Nc2ccc(C(=O)NCC3(N(C)C)CCCCC3)cc2)ccc1F,–,–,?,10µM
CC(=O)Nc1ccc(C(=O)N2CCCC(c3cc(C(=O)NCc4cccnc4)no3)C2)cc1 (stereo not drawn),–,·,·,·
CCOC(=O)c1csc(NC(=O)c2ccc(OC)c(OC)c2)n1,–,?,–,·
C[C@@H](CSc1ccccc1)CN1CC[C@H](NC(=O)OCc2ccccc2)CCC1=O,–,11.2µM,–,?
CC(C)(C)n1ncc2c(=O)n(CC(=O)OCc3ccccc3)cnc21,–,–,–,–
COc1cccc(NC(=O)CN(c2cccc(F)c2)S(C)(=O)=O)c1,–,8.91µM,–,·
SMILES,AMA1-RON2 inh,HCV inhibitor,Pf growth 48h,Pf growth 96h
CN(C(=O)CSc1nnc(Cc2cccs2)n1C1CC1)C1CCS(=O)(=O)C1 (stereo not drawn),–,–,?,–
CC(C)NCC(O)c1ccc(C2CCCC2)cc1 (stereo not drawn),–,?,?,?
COC(=O)CN(c1cccc(OC)c1)S(C)(=O)=O,–,–,–,5.86µM
Cc1nn(-c2ccccc2)c2[nH]c(=O)c(CNc3ccc(N4CCOCC4)cc3)cc12,–,–,?,–
CCN(CC)CCCNC(=O)C1CCN(C(=O)c2oc3cc4sc(N(C)C)nc4cc3c2C)CC1,–,?,–,11.7µM
Oc1c(C(Nc2nc3ccccc3s2)c2ccco2)ccc2cccnc12 (stereo not drawn),–,2.51µM,0.104µM,?
C=CCN1c2ccccc2[C@]23C[C@@H](C(=O)OC)N(C(=O)CC(C)C)C2=NC(C(=O)OC)=C(C(=O)OC)[C@H]13,?,7.94µM,?,?
COc1ccc(NN=Nc2nc3c([nH]2)c(=O)n(C)c(=O)n3C)cc1,–,?,–,–
COc1cc2c(cc1NC(=O)c1cccc(F)c1)CCCC2,–,?,–,–
CC1CCCCC1NC(=O)COC(=O)c1c2c(nc3ccccc13)/C(=C/c1ccco1)CC2 (stereo not drawn),?,?,–,14.7µM
CC(C)OC(=O)N(C)C[C@@H]1OCc2cnnn2CCCC(=O)N([C@@H](C)CO)C[C@H]1C,–,·,·,·
Cc1ccc2sc(-c3ccc(NC(=O)c4cc(-n5cnnc5)ccc4Cl)cc3)nc2c1,–,0.89µM,–,?
S=C(NCC1CCCO1)NC1CCCCC1 (stereo not drawn),–,–,–,–
O=C(Nc1ccc(Oc2ccc(NC(=O)c3ccco3)c(NC(=O)c3ccco3)c2)cc1)c1ccco1,–,25µM,?,–
CCCn1c(N)c(N(CCOC)C(=O)c2cc3c(s2)CCC(CC)C3)c(=O)[nH]c1=O (stereo not drawn),–,–,?,–
CC(=C/c1ccco1)/C=N/NC(=O)CSc1nnc(SCc2ccc(C)cc2)s1,–[2.32 µM],–,–,–
Cc1ccc(S(=O)(=O)N[C@@H](C)C(=O)OCC(=O)N2c3ccccc3NC(=O)C2(C)C)cc1,–,–,–,–
CN1CCSc2ccc(C(=O)NCc3cccc(F)c3)cc21,–,?,–,9.28µM
Cc1ccc(NC(=O)CCNCc2ccco2)cc1S(=O)(=O)N(C)C,–,–,–,–
O=C1C=C(Nc2cccnc2)c2ccccc2C1=O,–,12.6µM,·,·
COc1ccccc1CN(Cc1nc2ccccc2c(=O)[nH]1)S(=O)(=O)c1ccc(C)cc1,–,–,5.86µM,·
O=C(Nc1ccccc1C(=O)O)c1cccc(NC(=O)c2ccccc2Cl)c1,–,–,–,10.4µM
COCCN(C(=O)COC(=O)CCOc1ccccc1C)c1c(N)n(Cc2ccccc2)c(=O)[nH]c1=O,–,–,–,–
Cc1cc(C)nc(SCC(=O)c2ccc(C)c(C)c2)n1,–,–,–,9.3µM
Cn1nc(C(=O)N2CCN(S(=O)(=O)c3ccc(Cl)cc3)CC2)c2ccccc2c1=O,–,?,–,?
SMILES,AMA1-RON2 inh,HCV inhibitor,Pf growth 48h,Pf growth 96h
COc1cc(Br)c(/C=C/c2ccc3cccc(O)c3n2)cc1OC,–,10µM,2.62µM,2.08µM
CCOC(=O)c1ccc(NC(=S)N(CCCN(CC)CC)Cc2ccco2)cc1,–,?,?,14.7µM
CN(Cc1nccn1C)C(=O)C1CCC(=O)N(CCc2ccc(Cl)cc2)C1 (stereo not drawn),–,–,–,?
O=C(O)c1cccc(NC(=O)c2ccccc2NC(=O)c2ccccc2F)c1,–,0.891µM,–,–
Cc1ccc(Cl)c(OCC(=O)Nc2cc(S(=O)(=O)N3CCOCC3)ccc2N2CCCC2)c1,–,–,11.7µM,8.28µM
CCOc1ccc(NS(=O)(=O)c2ccc(C(=O)NCC3(N4CCCCC4)CCCCC3)cc2)cc1,–,?,?,?
O=C(N[C@@H]1CCC(=O)N(CC[C@H](Oc2ccccc2)c2ccccc2)CC1)OCc1ccccc1,–,–,0.415µM,10.4µM
